Common to all, as to assay: DAPPL (digital affinity profiling via proximity ligation, sequencing); 10 mM Tris-HCl pH 7.5, 50 mM NaCl, 1 mM DTT, 4% glycerol, room temperature, 30 min; GST-TFs on glutathione beads, 16-mer random dsDNA library, 0.1% formaldehyde crosslink after washing; high values mean tight binding
The target of assay [1] is T1, GABPA (Homo sapiens, UniProt Q06546 1-454).
T1 sequence: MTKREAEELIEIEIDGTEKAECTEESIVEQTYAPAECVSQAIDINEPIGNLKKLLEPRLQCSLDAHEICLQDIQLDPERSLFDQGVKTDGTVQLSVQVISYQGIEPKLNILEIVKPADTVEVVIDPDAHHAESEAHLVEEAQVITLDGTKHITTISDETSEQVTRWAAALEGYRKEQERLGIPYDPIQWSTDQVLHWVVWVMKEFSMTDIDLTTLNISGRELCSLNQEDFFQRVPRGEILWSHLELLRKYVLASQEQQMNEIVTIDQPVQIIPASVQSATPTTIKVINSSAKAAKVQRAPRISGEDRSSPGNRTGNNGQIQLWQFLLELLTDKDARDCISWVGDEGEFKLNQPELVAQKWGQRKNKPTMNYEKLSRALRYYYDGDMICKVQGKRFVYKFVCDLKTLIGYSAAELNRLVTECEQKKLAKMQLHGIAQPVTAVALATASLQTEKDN
The conditions noted are these: protein: recombinant; tags: N-terminal GST; dsDNA, one strand shown. The gist of the method:
(§1)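 Human transcription factors carrying a GST fusion were produced in yeast, bound to glutathione beads, tagged with DNA barcodes and pooled together with a tag-only sample. Each pool was held with 200 nmole of a random double-stranded 16-mer DNA library in Tris/NaCl/DTT/glycerol buffer for 30 min at room temperature, then washed, crosslinked in 0.1% formaldehyde, proximity-ligated with BsaI/T4 ligase (1 h, 37 °C), PCR-amplified and sequenced on an Illumina NextSeq500. Binding signal is the read frequency of each hexamer for a given factor divided by its frequency in the tag-only sample.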

Assay [2] deals with HSF1 (Homo sapiens, UniProt Q00613 1-529). The conditions noted are these: protein: recombinant; tags: N-terminal GST; chain copies: 3; dsDNA, one strand shown. In a few lines: as §1
The target in assay [3] is T2, ELK4 (Homo sapiens, UniProt P28324-2 1-405).
T2 sequence: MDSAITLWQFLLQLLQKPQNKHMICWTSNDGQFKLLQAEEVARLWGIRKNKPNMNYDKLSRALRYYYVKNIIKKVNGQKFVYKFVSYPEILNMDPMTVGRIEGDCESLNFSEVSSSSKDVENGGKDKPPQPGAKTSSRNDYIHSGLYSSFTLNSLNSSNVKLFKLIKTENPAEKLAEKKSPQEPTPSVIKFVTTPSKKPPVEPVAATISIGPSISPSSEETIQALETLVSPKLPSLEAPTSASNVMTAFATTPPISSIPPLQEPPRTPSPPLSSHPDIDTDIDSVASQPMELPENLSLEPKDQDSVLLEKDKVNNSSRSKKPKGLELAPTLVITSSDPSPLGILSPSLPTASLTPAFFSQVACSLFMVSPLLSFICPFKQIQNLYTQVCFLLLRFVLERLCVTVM
The conditions noted are these: protein: recombinant; tags: N-terminal GST; dsDNA, one strand shown. In a few lines: as §1

Assay [4] addresses T3, ETV2 (Homo sapiens, UniProt O00321 1-342).
T3 sequence: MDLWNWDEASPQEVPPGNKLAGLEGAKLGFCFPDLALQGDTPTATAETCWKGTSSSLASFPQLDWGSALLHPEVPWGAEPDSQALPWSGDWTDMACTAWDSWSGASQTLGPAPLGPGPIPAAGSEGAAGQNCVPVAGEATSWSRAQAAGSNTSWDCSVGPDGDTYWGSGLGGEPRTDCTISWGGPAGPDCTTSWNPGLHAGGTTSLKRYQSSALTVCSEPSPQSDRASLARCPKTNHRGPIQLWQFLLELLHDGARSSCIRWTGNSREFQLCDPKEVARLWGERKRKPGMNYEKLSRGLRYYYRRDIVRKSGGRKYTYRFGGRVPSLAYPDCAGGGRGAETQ
The conditions noted are these: protein: recombinant; tags: N-terminal GST; dsDNA, one strand shown. The gist of the method:
as §1

Assay [5] concerns the target T4, ERF (Homo sapiens, UniProt P50548 1-548).
T4 sequence: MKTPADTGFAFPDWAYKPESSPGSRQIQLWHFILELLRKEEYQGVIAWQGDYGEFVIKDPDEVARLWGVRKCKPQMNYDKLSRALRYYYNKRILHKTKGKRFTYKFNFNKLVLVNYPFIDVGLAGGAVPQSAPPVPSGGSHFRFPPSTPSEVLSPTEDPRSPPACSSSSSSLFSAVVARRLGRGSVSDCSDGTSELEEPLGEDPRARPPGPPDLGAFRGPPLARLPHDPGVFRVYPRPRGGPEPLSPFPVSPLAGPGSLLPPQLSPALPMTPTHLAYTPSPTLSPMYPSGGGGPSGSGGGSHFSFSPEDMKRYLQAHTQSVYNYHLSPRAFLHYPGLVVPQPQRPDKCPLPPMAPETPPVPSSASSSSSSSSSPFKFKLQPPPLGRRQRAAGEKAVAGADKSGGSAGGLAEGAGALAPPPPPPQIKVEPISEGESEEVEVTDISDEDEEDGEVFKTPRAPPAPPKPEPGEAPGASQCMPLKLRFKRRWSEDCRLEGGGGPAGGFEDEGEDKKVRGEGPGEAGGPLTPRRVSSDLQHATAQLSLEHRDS
Conditions: protein: recombinant; tags: N-terminal GST; dsDNA, one strand shown. In a few lines: as §1

The target of assay [6] is T5, ETS2 (Homo sapiens, UniProt P15036 1-469).
T5 sequence: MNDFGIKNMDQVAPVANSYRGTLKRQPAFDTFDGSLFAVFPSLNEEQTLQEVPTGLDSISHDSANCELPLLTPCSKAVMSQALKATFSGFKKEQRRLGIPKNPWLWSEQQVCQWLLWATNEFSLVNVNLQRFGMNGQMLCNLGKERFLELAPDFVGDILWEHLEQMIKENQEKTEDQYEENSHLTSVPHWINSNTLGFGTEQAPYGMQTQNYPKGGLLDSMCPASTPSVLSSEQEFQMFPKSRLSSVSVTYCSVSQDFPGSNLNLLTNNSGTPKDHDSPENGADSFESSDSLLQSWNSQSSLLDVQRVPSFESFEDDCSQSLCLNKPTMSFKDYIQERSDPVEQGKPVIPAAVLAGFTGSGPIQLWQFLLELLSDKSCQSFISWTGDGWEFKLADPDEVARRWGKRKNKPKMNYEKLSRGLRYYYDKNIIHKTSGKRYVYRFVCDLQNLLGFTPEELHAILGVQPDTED
The conditions noted are these: protein: recombinant; tags: N-terminal GST; dsDNA, one strand shown. In a few lines:
as §1

For assay [7], the target named is T6, ETV7 (Homo sapiens, UniProt Q9Y603 1-341).
T6 sequence: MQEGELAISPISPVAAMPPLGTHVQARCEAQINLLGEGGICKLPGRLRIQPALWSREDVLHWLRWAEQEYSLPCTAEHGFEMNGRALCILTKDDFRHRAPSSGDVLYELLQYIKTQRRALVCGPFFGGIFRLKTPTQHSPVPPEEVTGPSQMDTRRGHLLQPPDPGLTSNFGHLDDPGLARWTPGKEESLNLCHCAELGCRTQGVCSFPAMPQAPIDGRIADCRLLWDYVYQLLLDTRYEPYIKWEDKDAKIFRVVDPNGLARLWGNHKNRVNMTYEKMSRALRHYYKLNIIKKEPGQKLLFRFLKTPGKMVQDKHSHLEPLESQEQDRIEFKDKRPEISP
The conditions noted are these: protein: recombinant; tags: N-terminal GST; dsDNA, one strand shown. The gist of the method:
as §1

The target of assay [8] is T7, ELK1 (Homo sapiens, UniProt P19419 1-428).
T7 sequence: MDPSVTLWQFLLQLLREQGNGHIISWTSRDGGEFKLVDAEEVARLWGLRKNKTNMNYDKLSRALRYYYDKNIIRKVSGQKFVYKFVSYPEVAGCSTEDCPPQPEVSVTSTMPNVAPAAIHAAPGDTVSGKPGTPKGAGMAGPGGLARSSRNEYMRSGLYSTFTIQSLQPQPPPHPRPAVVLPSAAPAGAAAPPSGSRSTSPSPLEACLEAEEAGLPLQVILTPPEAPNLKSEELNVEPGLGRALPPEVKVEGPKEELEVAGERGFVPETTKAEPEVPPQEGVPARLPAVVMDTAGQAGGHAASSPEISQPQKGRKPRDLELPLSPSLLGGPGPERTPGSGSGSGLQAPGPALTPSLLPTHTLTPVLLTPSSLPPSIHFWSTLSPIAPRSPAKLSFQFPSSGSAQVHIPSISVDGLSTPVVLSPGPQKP
Conditions: protein: recombinant; tags: N-terminal GST; dsDNA, one strand shown. In a few lines:
as §1

For assay [9], the target named is T8, ERG (Homo sapiens, UniProt P11308 1-479).
T8 sequence: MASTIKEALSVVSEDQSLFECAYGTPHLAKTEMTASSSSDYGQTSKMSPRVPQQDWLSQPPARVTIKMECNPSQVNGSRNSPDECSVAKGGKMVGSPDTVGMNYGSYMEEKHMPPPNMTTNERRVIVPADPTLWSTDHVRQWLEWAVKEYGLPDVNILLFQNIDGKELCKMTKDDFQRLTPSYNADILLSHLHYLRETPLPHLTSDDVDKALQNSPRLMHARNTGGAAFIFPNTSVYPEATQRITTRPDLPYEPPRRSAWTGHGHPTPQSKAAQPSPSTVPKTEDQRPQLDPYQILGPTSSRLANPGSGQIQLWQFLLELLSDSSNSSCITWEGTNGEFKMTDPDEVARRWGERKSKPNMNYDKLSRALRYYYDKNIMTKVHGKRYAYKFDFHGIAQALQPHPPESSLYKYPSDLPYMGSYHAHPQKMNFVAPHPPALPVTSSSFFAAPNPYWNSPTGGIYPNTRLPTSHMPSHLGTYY
Conditions: protein: recombinant; tags: N-terminal GST; dsDNA, one strand shown. In a few lines:
as §1

Assay [10] has as its target T9, EHF (Homo sapiens, UniProt Q9NZC4 1-300).
T9 sequence: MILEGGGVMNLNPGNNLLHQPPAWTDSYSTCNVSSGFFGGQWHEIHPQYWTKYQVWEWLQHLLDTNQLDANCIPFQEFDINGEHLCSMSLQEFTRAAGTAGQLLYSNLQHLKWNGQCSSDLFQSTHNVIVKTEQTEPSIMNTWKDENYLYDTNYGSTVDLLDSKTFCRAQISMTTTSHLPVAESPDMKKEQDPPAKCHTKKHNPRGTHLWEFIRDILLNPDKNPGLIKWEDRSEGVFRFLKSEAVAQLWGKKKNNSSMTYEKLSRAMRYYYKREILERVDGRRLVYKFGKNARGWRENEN
Conditions: protein: recombinant; tags: N-terminal GST; dsDNA, one strand shown. In a few lines: as §1

Assay [11] addresses ELF4 (Homo sapiens, UniProt Q99607 1-663). Conditions: protein: recombinant; tags: N-terminal GST; dsDNA, one strand shown. In a few lines:
as §1

Assay [12] addresses CRX (Homo sapiens, UniProt O43186 1-299). The conditions noted are these: protein: recombinant; tags: N-terminal GST; dsDNA, one strand shown. The gist of the method: as §1

Chain of HSF1 (Q00613 whole entry): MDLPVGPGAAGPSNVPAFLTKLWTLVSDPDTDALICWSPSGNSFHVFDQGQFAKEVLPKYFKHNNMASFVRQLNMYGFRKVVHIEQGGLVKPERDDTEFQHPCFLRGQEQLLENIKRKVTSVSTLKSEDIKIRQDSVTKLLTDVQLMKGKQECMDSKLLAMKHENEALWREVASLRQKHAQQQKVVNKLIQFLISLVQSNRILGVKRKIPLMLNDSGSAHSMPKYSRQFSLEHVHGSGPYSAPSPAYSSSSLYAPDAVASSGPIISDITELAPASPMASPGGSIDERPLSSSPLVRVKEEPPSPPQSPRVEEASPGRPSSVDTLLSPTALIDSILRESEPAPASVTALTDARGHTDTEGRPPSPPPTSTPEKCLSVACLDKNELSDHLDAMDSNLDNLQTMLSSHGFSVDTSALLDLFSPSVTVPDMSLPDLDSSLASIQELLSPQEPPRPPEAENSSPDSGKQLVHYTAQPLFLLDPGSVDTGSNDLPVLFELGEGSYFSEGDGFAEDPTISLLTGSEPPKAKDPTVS
Chain of CRX (O43186 whole entry): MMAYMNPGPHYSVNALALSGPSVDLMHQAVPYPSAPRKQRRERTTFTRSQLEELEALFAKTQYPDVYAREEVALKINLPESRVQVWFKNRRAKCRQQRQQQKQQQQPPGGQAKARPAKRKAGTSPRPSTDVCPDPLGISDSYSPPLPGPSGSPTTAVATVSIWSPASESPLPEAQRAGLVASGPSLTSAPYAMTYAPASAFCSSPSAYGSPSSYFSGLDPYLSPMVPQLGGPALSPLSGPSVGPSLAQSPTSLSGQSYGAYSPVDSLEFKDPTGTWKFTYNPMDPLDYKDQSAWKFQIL
Chain of ELF4 (Q99607 whole entry): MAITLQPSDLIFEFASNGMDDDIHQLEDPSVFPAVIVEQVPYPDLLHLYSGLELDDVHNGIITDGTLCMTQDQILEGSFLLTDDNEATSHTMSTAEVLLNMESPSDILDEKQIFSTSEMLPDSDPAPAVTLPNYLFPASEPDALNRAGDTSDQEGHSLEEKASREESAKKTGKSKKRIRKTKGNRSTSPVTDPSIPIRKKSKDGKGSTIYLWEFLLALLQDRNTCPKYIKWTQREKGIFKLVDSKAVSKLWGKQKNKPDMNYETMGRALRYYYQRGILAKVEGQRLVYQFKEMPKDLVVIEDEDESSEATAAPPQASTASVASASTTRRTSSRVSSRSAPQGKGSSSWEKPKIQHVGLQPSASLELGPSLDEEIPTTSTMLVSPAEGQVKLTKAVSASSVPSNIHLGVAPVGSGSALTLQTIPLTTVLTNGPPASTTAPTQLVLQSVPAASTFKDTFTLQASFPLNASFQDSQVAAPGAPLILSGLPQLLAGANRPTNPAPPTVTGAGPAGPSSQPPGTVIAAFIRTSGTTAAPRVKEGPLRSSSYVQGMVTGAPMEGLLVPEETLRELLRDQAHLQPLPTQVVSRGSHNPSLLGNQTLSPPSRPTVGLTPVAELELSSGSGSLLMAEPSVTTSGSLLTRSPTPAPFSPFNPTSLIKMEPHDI

Turning to GCCTAG, the binding signal in assay [1] is 1.02 fold enrichment (6-mer frequency, TF over GST control); in assay [2], 1.21 fold enrichment (6-mer frequency, TF over GST control); in [3], 1.03 fold enrichment (6-mer frequency, TF over GST control); in assay [4] it was 1.08 fold enrichment (6-mer frequency, TF over GST control); in assay [5] it was 1.06 fold enrichment (6-mer frequency, TF over GST control); in assay [6], 1 fold enrichment (6-mer frequency, TF over GST control). Besides, in assay [7], the binding signal was 1 fold enrichment (6-mer frequency, TF over GST control).

Regarding TCGGCT, the binding signal is 1.02 fold enrichment (6-mer frequency, TF over GST control) in assay [8]; 1.03 fold enrichment (6-mer frequency, TF over GST control) in assay [1]; 1.09 fold enrichment (6-mer frequency, TF over GST control) in assay [9]; 1.02 fold enrichment (6-mer frequency, TF over GST control) in assay [10]; 1.15 fold enrichment (6-mer frequency, TF over GST control) in assay [2]; 1.1 fold enrichment (6-mer frequency, TF over GST control) in assay [11]. The binding signal is 1.34 fold enrichment (6-mer frequency, TF over GST control) in [12] and 1.05 fold enrichment (6-mer frequency, TF over GST control) in [7].

Values taken from PMC7862700, “An all-to-all approach to the identification of sequence-specific readers for epigenetic DNA modifications on cytosine”.
